# Compounds with a hit are over-represented: about 13% of the library has one in this group of screens.
# CHX counter = Cycloheximide Counterscreen for Small Molecule Inhibitors of Shiga Toxin. cell reporter, cycloheximide protein synthesis inhibition counterscreen. max response, %. hit rate 12% among 300,000. AID 2314, 2010; in the data active = max response mostly above about 13%, no sharp cut-off; inactive = mostly below about 14%; also: read at 38.3 µM for the half of the compounds with a filed dose; 0% is about no effect
# MARV entry inh = qHTS for inhibitors of binding or entry into cells for Marburg Virus | Potency, µM (doses to about 37.8 µM), for the others: at the top dose activity change, negative = inhibition, most hits filed as inhibitors | hit rate 1.8% among 300,000 | Marburg virus pseudotyped entry inhibition, cell reporter; calls by dose curve; tested in HEK293 cells; also: potency is read from the fitted curve at half-maximal effect; % is scaled to controls: 0 for no effect and ±100 for the full control effect
# Shiga inhibitor = A qHTS for Small Molecule Inhibitors of Shiga Toxin; inhibition, % at 38.7 µM; Vero cells, Shiga toxin protein synthesis inhibition reporter; hit rate 9.2% among 290,000; AID 2315, 2010; in the data active = inhibition mostly above about 28%, no sharp cut-off; inactive = mostly below about 43%; also: 0% is about no effect
# HCV inh = qHTS Assay for Inhibitors of Hepatitis C Virus (HCV) | Potency, µM (doses to about 41.8 µM), without a hit: at the highest dose activity change, negative = inhibition, usual class: inhibitors | Huh7.5.1 HCVcc-Cre infection, luciferase reporter, 44 h | hit rate 3.4% among 340,000 | AID 651820, 2012; active = well fitted inhibition curve with a large enough effect; inconclusive = small, poorly fitted or top-dose-only effect, or another doubt; inactive = no such curve, though single readings can be large or run the other way; also: potency is read from the fitted curve at half-maximal effect; % is scaled to controls: 0 for no effect and ±100 for the full control effect
#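 Infectious HCVcc-Cre (~0.5 moi) was added to cells just after compound, with cells seeded 4 h earlier at 1,000 per well. Luciferase activity after 44 h culture reported infection; substrate was incubated 15 min at room temperature before reading.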
# Lassa entry inh = qHTS for Inhibitors of binding or entry into cells for Lassa Virus. Lassa virus pseudotype entry inhibition, cell reporter. Potency, µM (titrated, usually from 37.9 µM), inactives show at the highest dose activity change, negative = inhibition, actives largely listed as inhibitors. hit rate 1.2% among 300,000; calls by dose curve; tested in HEK293 cells; also: potency is read from the fitted curve at half-maximal effect; % is scaled to controls: 0 for no effect and ±100 for the full control effect; nearly all actives have a fitted effect of over 50% in size
# FMDV inh = High Throughput Screening for Foot and Mouth Disease Virus Antivirals | FMDV antiviral cell-based qHTS | hit rate 1.2% among 410,000 | Potency, µM (doses to about 57.9 µM), for the others: at the top dose activity change, negative = inhibition, most hits filed as inhibitors | AID 1159524, 2015; calls by dose curve; tested in HEK293T cells; also: read-out not given here; potency is read from the fitted curve at half-maximal effect; % is scaled to controls: 0 for no effect and ±100 for the full control effect; nearly all actives have a fitted effect of over 45% in size
# * marks the source's active call; other numbers are inactive results; ? = inconclusive; . = not tested or not shown; ! = not active in a repeat; [ ] = remark or other dose.
SMILES,CHX counter,MARV entry inh,Shiga inhibitor,HCV inh,Lassa entry inh,FMDV inh
O=C1/C(=C/c2cccs2)Cc2ccccc21,36.0*,3.1%,157.0*,13.1%,20.4%,34.4%
CC1CC(OCC(O)CN2CCOCC2)CC(C)(C)C1 (configuration not stated),-2.6,?,13.5,-2.9%,?,-16.7%
COc1cc2c(cc1OC)C(COc1ccc3c(C)cc(=O)oc3c1)N(C(=O)c1ccc(C)c(C)c1)CC2 (configuration not stated),.,7.5%[46.1 µM],.,.,?,-23.1%
Cc1cccn2c(=O)c(/C=N/O)c(Nc3ccccc3F)nc12,-0.1,?,-3.4,4.3%,17.1%[46.1 µM],0.9%
COCC(=O)Nc1ncc(S(=O)(=O)c2ccc([N+](=O)[O-])cc2)s1,12.7,-1.4%,-17.3,5.7%,14.7%,-20.6%
Cc1cccc(C)c1NC(=O)CNC(=O)C1COc2ccccc2O1 (configuration not stated),.,.,.,17.3%,.,0.3%
O=C(NCCOc1ccc(F)cc1)c1ccccc1SCc1ccccc1,0.9,11.2µM*,-1.8,?,?,-20.0%
CCOC(=O)CSc1nc2ccc(N3CCOCC3)cc2c(=O)n1Cc1ccccc1,18.2*,2.6%,51.3,2.82µM*,?,21.6%
S=c1[nH]ncn1/N=C/c1ccccc1,-1.9,0.0%,-9.2,1.2%,1.8%,-3.1%
CCOc1ccc2nc(N3CCC(C(=O)NCCCN4CCOCC4)CC3)sc2c1,37.2*,?,55.6*,?,-11.4%,1.3%
C=CCSc1nc(C)c(CC=C)c(=O)[nH]1,-4.1,2.2%,-0.2,21.4%,1.0%,.
CC(C)CCN1CCN(Cc2ccc(Oc3ncccn3)cc2)CC1CCO (configuration not stated),9.9,-1.7%[46.1 µM],-5.7,5.0%,0.3%,-1.6%
COc1ccc(OC)c(/C=N/NC(=O)c2cc3c(OC)c(OC)ccc3[nH]2)c1,7.0,-17.3%,25.4,?,-6.3%,-9.0%
COC(=O)CC1(c2ccc(OC)cc2)C(=O)c2ccccc2C1=O,-1.8,?,-5.1,-8.8%,5.3%,0.3%
Cc1ccc(C(C)C)c(OCc2nn(CC(=O)c3ccc(Cl)cc3)c3[n+]2CCCCC3)c1,-6.2,?,-11.9,?,?,31.6µM*
CCC(C)c1ccc(C(C)NC(=S)NCc2ccc(F)cc2)cc1 (configuration not stated),-0.6,?,-6.1,7.08µM*,?,?
CCOC(=O)CS(=O)(=O)c1nc(-c2ccccc2)cc(C(F)(F)F)n1,-2.7,?,31.1,?,?,22.4µM*
COc1ccc2c(COC(=O)CCS(=O)(=O)c3ccc(C)cc3)cc(=O)oc2c1,.,4.9%,.,1.0%,2.0%,-0.1%
CCc1ccc(C(=O)CN2CCSC2=N)cc1,83.4*,?,71.0*,-13.0%,?,9.7%
Cc1ccc(CN2CCN(/N=C/C=C/c3ccccc3[N+](=O)[O-])CC2)cc1,11.7,1.5%[46.1 µM],2.3,-10.2%,-9.0%[46.1 µM],-18.2%
Cc1ccc(NC(=O)c2ccc(F)cc2F)cc1NS(C)(=O)=O,8.1,.,61.4*,3.3%,.,17.2%
Cc1cccn2c1nc(=S)n2C(=O)c1ccco1,43.3*,?,82.4*,-10.3%,?,52.3%
CCOc1ccc(OCc2ccc(C(=O)NC(C)C)o2)cc1,39.8*,.,43.0*,?,.,-2.7%
O=C(NC1CCCC1)C(c1ccncc1)N(CCCN1CCOCC1)C(=O)c1ccc(-c2ccccc2)[nH]1 (configuration not stated),-1.9,.,-6.4,10.9%,.,1.4%
Cc1onc(-c2ccccc2)c1CNS(=O)(=O)c1cccc(Cl)c1,1.0,15.3%,6.8,-20.2%,1.1%,23.5%
SMILES,CHX counter,MARV entry inh,Shiga inhibitor,HCV inh,Lassa entry inh,FMDV inh
Cc1cccc(CN2C[C@]34CC[C@@H](C[C@@H]3S2(=O)=O)O4)c1,-1.8,.,-1.5,7.08µM*,.,-9.2%
NC(=O)c1ccccc1OCC(=O)N1CCCc2ccccc21,25.6*,?,74.3*,-27.4%,-5.0%[46.1 µM],12.6%
COC(=O)[C@]12CCCCC=C1N(Cc1cccc3ccccc13)C(=O)[C@H](CC(=O)N1CCN(C(=O)C3CC3)CC1)C2,.,.,.,.,.,-19.2%
FC(F)(F)c1ccccc1-n1c(-c2cnccn2)n[nH]c1=S,41.2*,?,53.3*,-1.0%,-21.2%[46.1 µM],-29.3%
Cc1cccc(C)c1OCc1cn(CC(=O)c2ccc(O)cc2)nn1,.,.,.,8.8%,.,-16.0%
COCCNC(=O)Nc1ccc2c(c1)N(C)C(=O)c1ccccc1S2,-4.3,-15.4%[46.1 µM],-11.2,3.1%,-17.6%,-10.5%
Cc1onc(-c2c(F)cccc2Cl)c1C(=O)NC1CC1,-2.5,.,-10.4,17.6%,.,-3.4%
FC(F)(F)c1ccc(N/N=C/c2cccnc2)nc1,40.7*,13.6%[46.1 µM],71.0*,14.4%,1.4%,35.6%
CCOC(=O)C1CCCN(C(=O)Cn2nc(C)n3nc(-c4ccccc4)cc3c2=O)C1 (configuration not stated),-1.0,.,-4.9,-20.0%,.,-13.2%
O=C(Nc1ccc(N2CCOCC2)cc1)c1nc2ccccc2s1,53.6*,?,91.1*,?,-8.3%[46.1 µM],-8.7%
O=C(O)c1ccc(NC2=C/C(=N/S(=O)(=O)c3cccs3)c3ccccc3C2=O)cc1,.,.,.,.,.,10µM*
N#C/C(=C/c1ccc(N2CCOCC2)o1)C(=O)NC1CCCCC1,18.6*,.,36.4,?,.,6.5%
CSc1cccc(NC(=O)c2[nH]c(C)c(C(C)=O)c2C)c1,43.9*,?,93.5*,?,?,35.5%
CC(C)CCNCC(O)CON=C1c2ccccc2-c2ccccc21 (configuration not stated),-7.0,.,-5.9,8.91µM*,.,-10.0%
CCc1cc2c(=O)c(-c3ccc4c(c3)OCCO4)coc2cc1OC(=O)c1ccco1,37.9*,?,93.2*,10µM*!,?,18.8%
CCn1cc(CN(C)S(=O)(=O)c2ccc3ccccc3c2)c(C)n1,-4.2,?,-10.9,7.94µM*,?,?
CCCc1ccc(OCc2ccc(C(=O)N3CCCC3)o2)cc1,22.4*,?,148.8*,?,3.9%,7.5%
CN(CCNC(=O)C1CC(=O)N(c2ccc(F)c(Cl)c2)C1)Cc1ccccc1 (configuration not stated),10.6,-28.1%,-1.7,-28.8%,-0.6%,.
O=C(Nc1ccc(Oc2cccnc2)cc1)C1CCN(Cc2ccc(F)cc2)CC1,11.0,?,0.4,?,?,0.0%
Cc1ccc(/C=N/NC(=S)NCCc2ccccc2)s1,17.1,.,12.0,-16.0%,.,5.9%
CCCC(c1nnnn1CCOC)N1CCN(C(=O)c2ccco2)CC1 (configuration not stated),-4.0,8.7%,22.5,6.6%,-5.4%,-1.8%
COc1cccc([C@@H]2Oc3ccc(OC)cc3C(=O)[C@H]2OC(=O)Nc2cc(OC)c(OC)c(OC)c2)c1,11.1*,12.9%[14.2 µM],45.5*,?,-13.4%,28.7%
CCOC(=O)c1[nH]c2ccc(OC)cc2c1NC(=O)CN1CCC2(CC1)OCCO2,5.0,18.0%,-5.1,0.6%,-3.9%,-16.4%
CSc1nc(-c2ccccc2)cc(C)c1C#N,-2.7,10.1%[46.1 µM],2.4,10µM*,-19.7%,-19.4%
O=C(N/N=C/c1c(O)n(Cc2ccc(F)cc2)c(=O)[nH]c1=O)c1ccccc1O,8.6,-23.7%,50.2,-3.0%,-2.0%,17.0%
